SMILES strings stand for the structures. The panel holds about 83,000 compounds, 20% with a hit somewhere; the sample as a whole holds those more often.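 Growth was measured after 48 h exposure to one concentration of compound in 96-well plates. Values under 10 count as active.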 A number with no mark means an inactive call. Active and inactive are the calls of the source.

Drawing on PubChem BioAssay (NCI), this text covers growth for 38 compounds.

For the assay, the system named is NCI-H23 lung. The assay is described as follows: NCI-60 one-dose screen, 48 h (100 = growth as untreated, 0 = no growth, -100 = all killed). The conditions noted are these: 10 µM.
Regarding `COc1ccc(-n2nnc3c(sc4ccccc43)c2=O)cc1`, the growth is 68.5%.

As for `COc1ccc(Cn2cc3c(c2-c2cc(OC)c(OC)c(OC)c2)CCc2cnoc2-3)cc1[N+](=O)[O-]`, the growth was 26.1%. To `Nc1ncc(-c2ccc(C(F)(F)F)cc2)c(NC2CCCCCC2)n1` belongs 11.9%. Take `CC(C)(C)CC(C)(C)c1ccc(O)c(Cc2ccc(Cl)cc2Cl)c1`: the growth is -85.9% (active). For `CC(=O)Nc1ccc2c(c1)C(N1CC3CCC(CC3)C1)c1ccccc1-2` (stereo not drawn) the value was 90.7%. Turning to `COc1cccc2c1C(=O)c1c(O)c3c(c(O)c1C2=O)C[C@@](O)(C(=O)COC(=O)c1cccnc1)C[C@@H]3OC1CC(N)C(O)C(C)O1` (stereo partly drawn), the growth was -24.7% (active).

Take `O=C(CCl)N1c2ccccc2Sc2ccc3ccccc3c21`: the growth was -76.5% (active). For `CCOc1nc(-c2ccccc2)cc2c(O)c(C(=O)NC(C)C)[nH]c(=O)c12` the value was 97%. For `CN1/C(=C\C(I)C(I)C2=[N+](C)c3ccccc3C2(C)C)C(C)(C)c2ccccc21` (stereo not drawn) the value was 3.16% (active); for `COc1ccc(-c2csc(NC(=O)CO[N+](=O)[O-])n2)cc1`, 93.4%.

Regarding `CCCCc1ccc(NC(=O)N(CCCl)N=O)cc1`, the growth is 109%. For `CCCCOCCOCCOCc1cc2c(cc1Br)OCO2` the value was 99.3%.

As for `Nc1nc2c(ncn2C2OC3COP(=O)(O)OC4C(COP(=O)(O)OC2C3O)OC(n2cnc3c(N)ncnc32)C4O)c(=O)[nH]1` (stereo not drawn), the growth was 106%.

As to `O=[N+]([O-])c1ccc(-c2nc(-c3ccccc3)c(-c3ccccc3)n2-c2ccccc2)cc1`, the growth was 25.2%. For `O=C1CC[C@@H](C(=O)N[C@H]2CSSC[C@@H](C(=O)N/C=C/c3ccc(O)cc3)NC(=O)[C@H](Cc3ccccc3)NC(=O)[C@@H]3CCCN3C(=O)[C@@H]3CCCN3C2=O)N1` the value was 96.5%; for `CCCCCc1cc[n+](CC(=O)c2ccc(Cl)cc2)cc1`, 81.5%. To `CC(C)CCN(CCCNc1c2c(nc3cc(Cl)ccc13)CCCC2)CCC(C)C` belongs 62.3%; to `FC(F)(F)c1ccc(-c2ncc(-c3ccc(C(F)(F)F)cc3)c(NCc3cc(C(F)(F)F)cc(C(F)(F)F)c3)n2)cc1`, 39.3%. To `CC(=O)CS(C)(=O)=O` belongs 102%; to `COc1ccc(-c2csc(-c3cc(Cl)cc(Cl)c3Cl)n2)cc1`, 91.4%. For the compound `Cc1nnc2c3nnc(-c4ccc(Cl)cc4)n3c3ccccc3n12`, the growth was 103%. Turning to `O=C(C=P(c1ccccc1)(c1ccccc1)c1ccccc1)c1ccc(Br)cc1`, the growth was 85.8%.

With `COc1cc(C2=Nc3c/c(=C\c4c(O)[nH]c5ccc(Cl)cc45)ccc3=N2)cc(OC)c1OC`, the growth is 2.68% (active). On to `NC(=O)c1ccc(Br)o1`, for which the growth was 95.1%. For `C(=C\c1nc2ccccc2s1)/c1ccc(N2CCOCC2)s1` the value was 78%; for `COc1ccc(-c2nnc(N3CCN(C(=O)CN4CCN(c5ccc(Cl)cc5)CC4)CC3)nc2-c2ccc(OC)cc2)cc1`, 68.1%; for `Cc1ccc(C2C=C(c3ccc(Cl)cc3)N=C3SC=CN32)c(Br)c1` (stereo not drawn), 85%. To `N#CCC1CCCC1` belongs 115%. As for `FC(F)(F)c1ccc(-c2cnc(Cl)nc2NC2CCCCCC2)cc1`, the growth is 25.8%. To `Oc1ccccc1-c1nnc(Cn2c(Cc3cccc4ccccc34)nc3ccccc32)o1` belongs 90.8%; to `CCOC(=O)c1cc2c(n1Cc1cc(OC)cc(OC)c1)-c1oncc1CC2`, 38.4%. To `COc1ccc(-c2nnc(SC/C(=N\O)c3ccccc3)o2)cc1` belongs 89.3%; to `CCOCC[P+](c1ccccc1)(c1ccccc1)c1ccccc1`, 36%; to `CCN(CC)CC(O)CNc1ccnc2cc(Cl)c(Cl)cc12` (stereo not drawn), 102%.

Consider `COc1cccc(C(=O)NNc2nc(N3CCN(C4CCCCC4)CC3)nc(N3CCN(C(c4ccccc4)c4ccccc4)CC3)n2)c1`, for which the growth was 41.5%. For `COc1ccc(CCc2nc3cc(-c4c(C)noc4C)ccc3n2CCN2CCOCC2)cc1` the value was 49.5%; for `Nc1ccc(C2=CC(c3ccc(Cl)cc3)N3C=CSC3=N2)cc1` (stereo not drawn), -46.6% (active); for `CN(C)Cc1cccs1`, 94%.
